By inhibition is commonly meant the relative decrease from the control value, in per cent.

Here are results for 35 compounds from PubChem BioAssay AID651821 (The Scripps Research Institute Molecular Screening Center, 2012).

Hit rate of the full screen: of about 370,000 compounds, about 4,700 (1.3%) were called active. For the sample, actives were picked, then their nearest neighbours and some compounds at random. Unmarked numbers belong to inactive results.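 Rule for the calls: active = inhibition above the plate cutoff, the mean of all test compounds on that plate plus 3 SD (cut at about 35% in these data); inactive = the rest.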

The test in a line: small molecules binding CAG repeat RNA – biochemical, fluorescence, primary screen (AID 651821).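 Note: 0% = DMSO alone and 100% = 100 µM mitoxantrone as full dye displacement; higher means more dye released from RNA so lower well fluorescence.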 The following applies: r(CAG) RNA repeat, TO-PRO-1 dye displacement fluorescence; at 3 µM; active compounds read high.
Regarding `CC1=C(C(=O)Nc2ccccc2)SCCO1`, the inhibition is 5.19%.
With `C[N+]1(C)CCOC(O)(c2ccc(-c3ccc(C4(O)C[N+](C)(C)CCO4)cc3)cc2)C1` (stereo not given), the inhibition was 3.46%.
On to `COc1ccc2c(c1)[C@@]13CCCCC1[C@@H](C2)NCC3` (stereo not given in full), for which the inhibition was 37.9% (active).
As for `COc1ccc2[nH]c3c(c2c1)CCN[C@H]3C`, the inhibition is 3.06%.
Take `O=C1CC(=O)N(Cc2ccccc2)C(=O)N1CCCCCCN1C(=O)CC(=O)N(Cc2ccccc2)C1=O`: the inhibition was 68% (active).
As for `COc1cccc(N2C(=O)NC(=O)/C(=C\c3ccc([N+](=O)[O-])s3)C2=O)c1`, the inhibition was 56% (active).
Regarding `CCC(C)NC1(c2ccccc2)CCCCC1` (stereo not given), the inhibition was 2.27%.
Take `COP(=O)(Sc1ccccc1)C(Cc1ccccc1)NC(=O)OCc1ccccc1` (stereo not given): the inhibition was -1.61%.
Regarding `CCc1nnc(NS(=O)(=O)c2ccc(N=Cc3c(O)n(-c4ccccc4)c(=O)[nH]c3=O)cc2)s1`, the inhibition is 5.87%.
Next, `CCC1(CC(C)c2ccccc2)C(=O)NC(=O)NC1=O` (stereo not given): 1.88%; `O=c1[nH]c(=O)n(Cc2ccccc2)c(O)c1/C=N/Nc1c(F)c(F)c(F)c(F)c1F`: 0.55%.
`O=C1NC(=O)N(c2ccccc2)C(=O)/C1=C/c1ccc([N+](=O)[O-])s1`: the inhibition was 70.2% (active).
Turning to `COc1ccc(CN2CCN(c3ccccc3F)CC2)c(OC)c1`, the inhibition was -4.43%.
As for `Cc1ccccc1CCC[C@@H](CC1CCCCC1)CN(C)C(=O)Oc1ccccc1`, the inhibition is 6.44%.
The figure for `CC/C(=N\NC(=O)c1ccccc1O)c1c(O)n(Cc2ccccc2)c(=O)[nH]c1=O` is 80.1% (active).
For the compound `Cc1cc(=O)oc2c(C)c(OCC(=O)N3CCN(Cc4ccc5c(c4)OCO5)CC3)ccc12`, the inhibition is -1.14%.
On to `COc1ccccc1OC(=O)c1ccc(C)c(S(=O)(=O)N2CCOCC2)c1`, for which the inhibition was -3.22%.
As to `O=c1[nH]c(=O)n(-c2ccccc2)c(O)c1C=NC12CN3CN(CN(C3)C1)C2`, the inhibition was 2.56%.
With `CCN(CC)C(=O)[C@@H]1C=C2c3cccc4[nH]c(Br)c(c34)C[C@H]2N(C)C1`, the inhibition is 2.23%.
Take `Cc1cc(N2CCNC[C@@H]2C)ccc1N1CC[C@H](O)C1`: the inhibition was 3.47%.
Regarding `COc1ccc2c(c1)[C@]13CCCCC1C(C2)N(C)CC3` (stereo not given in full), the inhibition was 3.99%.
Consider `CS(=O)(=O)N1CCC2CCNC2C1` (stereo not given), for which the inhibition is 0.17%.
Next, `Clc1ccc([C@@H]2CC3CCC2N3)cn1` (stereo not given in full): 1.8%; `Brc1ccc2c(c1)CNCc1cnnn1-2`: 0.59%; `O=C(NC(=S)N1C[C@H]2C[C@H](C1)c1cccc(=O)n1C2)c1ccc(F)cc1`: 0.97%.
Next, `CCCCn1c(O)c(C(CC)=NCc2ccco2)c(=O)[nH]c1=O`: -0.86%; `COc1cc(OC)cc(C(=O)NCCN2CCC3(CC2)C(=O)NCN3c2ccccc2)c1`: 4.12%; `Cc1ccsc1C(=O)C1CCCN(Cc2ccc(O)cc2)C1` (stereo not given): -1.2%.
In the case of `O=C1NC(=O)N(Cc2ccco2)C(=O)/C1=C\c1ccc(-c2ccc(F)cc2)o1`, the inhibition is 52.2% (active).
Turning to `O=S(=O)(c1ccccc1)N1CCC2CCNC2C1` (stereo not given), the inhibition is 1.15%.
As to `CC(C)(C)c1ccc(CN2C(=O)CN=C(c3ccccc3)c3ccccc32)cc1`, the inhibition is -3.15%.
As for `O=C1C2(Cl)C3(Cl)C4(Cl)C(Cl)(Cl)C5(Cl)C3(Cl)C1(Cl)C5(Cl)C24Cl` (stereo not given), the inhibition was 11.4%.
Take `CN(C)C(=O)NC(O)C(Cl)(Cl)Cl` (stereo not given): the inhibition is -3.56%.
In the case of `COc1ccc(N2C(=O)/C(=C/c3ccco3)C(=O)NC2=S)cc1`, the inhibition was 67.3% (active).
Regarding `O=Cc1cn(Cc2ccc(F)cc2Cl)c2ccccc12`, the inhibition is -0.22%.
